{
  "source": "PubChem BioAssay (NCATS)",
  "note": "Records with an inconclusive call do not appear. Entries that show only a call come without a potency. Active and inactive are the calls of the source. The call rests on the fitted dose curve; in most records, active means well fitted inhibition curve with a large enough effect in the signal ratio, with a control signal flat (not every such curve was filed as active); inconclusive means small, poorly fitted or top-dose-only effect, or effect the other way, or a change in a side signal; inactive means no such curve, though single readings can be large or run the other way; the % refers to the signal ratio.",
  "data": [
    {"target": "Peroxisome proliferator-activated receptor delta (Homo sapiens) (UniProt Q03181)", "sequence (Q03181 whole entry, looked up)": "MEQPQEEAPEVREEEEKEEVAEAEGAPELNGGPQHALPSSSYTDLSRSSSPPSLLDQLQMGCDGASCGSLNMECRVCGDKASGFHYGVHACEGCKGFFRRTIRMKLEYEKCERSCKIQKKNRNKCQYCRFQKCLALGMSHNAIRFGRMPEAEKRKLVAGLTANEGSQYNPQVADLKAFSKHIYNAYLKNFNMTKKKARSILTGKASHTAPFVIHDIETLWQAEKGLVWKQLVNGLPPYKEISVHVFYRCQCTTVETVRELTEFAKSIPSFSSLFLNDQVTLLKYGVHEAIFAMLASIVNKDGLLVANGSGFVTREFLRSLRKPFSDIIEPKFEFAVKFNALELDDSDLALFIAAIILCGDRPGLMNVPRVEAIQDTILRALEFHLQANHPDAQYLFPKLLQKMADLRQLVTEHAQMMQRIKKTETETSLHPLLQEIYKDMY", "assay": "qHTS assay for small molecule antagonists of peroxisome proliferator-activated receptor delta signaling (AID 588535)", "settings": "HEK293T PPARd-UAS-bla, beta-lactamase FRET ratio, 18 h; series mostly up to 76.7 µM", "from_the_text": "NIH Chemical Genomics Center [NCGC] U.S. Environmental Protection Agency [EPA] National Institutes of Environmental Health Sciences [NIEHS] National Toxicology Program [NTP] NCGC Assay Overview The Peroxisome proliferator-activated receptors (PPARs) are lipid-activated transcription factors of the nuclear receptor superfamily with three distinct subtypes namely PPAR alpha, PPAR delta (also called PPAR beta) and PPAR gamma. All these subtypes heterodimerizes with Retinoid X receptor (RXR) and have different physiological functions. […] This role of PPAR delta implicates the potential use of its ligands in the treatment of metabolic disorders.\nNCGC Assay Protocol Summary Using a beta-lactamase reporter-gene under control Peroxisome Proliferator-Activated Receptor delta (PPAR-delta) response element, a cell-based assay [GeneBLAzer (PPAR-delta-UAS-bla assay developed by Invitrogen] was used to measure PPAR-delta ligands signaling. GeneBLAzer PPAR-delta-UAS-bla HEK293T cells were used with assay medium containing 2% charcoal/dextran FBS. The assay was performed in clear bottom black Greiner 1536-well plates. Library compounds were measured for their ability to inhibit the reporter gene activity. Compounds were screened in a titration series in 1536-well format. The fluorescence intensity (405 nm excitation, 460/530 nm emission) was measured using an EnVision plate reader. […] Concentration-response titration points for each compound were fitted to the Hill equation yielding concentrations of half-maximal inhibition (IC50) and maximal response (efficacy) values. qHTS protocol for PPAR-delta beta-lactamase assay in antagonist mode [Step] [Parameter] [Value] [Description] 1. Reagent; 5 uL; 4000 cells/well 2. Incubation; 37 C for 5 hrs 3. Compounds; 23 nL; 0.59 nM to 92 uM 4. […] Incubation; 37 C for 18 hrs 7. Detection reagent; 1 uL of CCF4-dye 8. Incubation; RT for 2 hrs 9. Detection; Fluorescence; Envision plate reader", "values": [
      {"compound": "CC(=O)CC(C)C", "Potency": "inactive"},
      {"compound": "Cc1ccccc1C#N", "Potency": "inactive"},
      {"compound": "ICCc1ccccc1", "Potency": "inactive"},
      {"compound": "O=C(Cl)c1cccc([N+](=O)[O-])c1", "Potency": "inactive"},
      {"compound": "O=C(O)/C=C/C(=O)O", "Potency": "inactive"},
      {"compound": "COc1cccc2sc(N)nc12", "Potency": "inactive"},
      {"compound": "CCCCC(C=O)CC", "note": "(stereo not given)", "Potency": "inactive"},
      {"compound": "CC(O)COC(C)(C)C", "note": "(stereo not given)", "Potency": "inactive"},
      {"compound": "CCCCC/C=C/C=C/C=O", "Potency": "inactive"},
      {"compound": "c1ccsc1", "Potency": "inactive"},
      {"compound": "CC(=O)c1cc(C)oc1C", "Potency": "inactive"},
      {"compound": "c1ccc(Nc2ccccc2)cc1", "Potency": "inactive"},
      {"compound": "O=[N+]([O-])c1ccccc1CCO", "Potency": "inactive"},
      {"compound": "CCCCOCCOCCSC#N", "Potency": "inactive"},
      {"compound": "CCCCN(CCO)CCCC", "Potency": "inactive"},
      {"compound": "CC(C)CCOC(=O)/C=C/c1ccccc1", "Potency": "inactive"},
      {"compound": "O=C1C=CCCC1", "Potency": "inactive"},
      {"compound": "CC(C=O)Cc1ccc(C(C)(C)C)cc1", "note": "(stereo not given)", "Potency": "inactive"},
      {"compound": "C=C(C)C(=O)OCCCCCC", "Potency": "inactive"},
      {"compound": "O=C1OC(=O)c2c(Br)c(Br)c(Br)c(Br)c21", "Potency": "inactive"},
      {"compound": "COC(=O)CCC(=O)OC", "Potency": "inactive"},
      {"compound": "Cc1cccc2sc(N)nc12", "Potency": "inactive"},
      {"compound": "CCC1CO1", "note": "(stereo not given)", "Potency": "inactive"},
      {"compound": "Cc1cccc(C)c1", "Potency": "inactive"},
      {"compound": "Nc1ccc(Cl)cc1[N+](=O)[O-]", "Potency": "inactive"},
      {"compound": "Cc1ccc(C)cc1", "Potency": "inactive"},
      {"compound": "CC(C)=CCl", "Potency": "inactive"},
      {"compound": "Cc1c(N)cccc1N", "Potency": "inactive"},
      {"compound": "CCCCCCC=O", "Potency": "inactive"},
      {"compound": "COCCOC(=O)c1ccccc1C(=O)OCCOC", "Potency": "inactive"},
      {"compound": "Cc1cccc(C(=O)O)c1", "Potency": "inactive"},
      {"compound": "Nc1cccc2c(=O)[nH][nH]c(=O)c12", "Potency": "inactive"},
      {"compound": "CC/C=C/C#N", "Potency": "inactive"},
      {"compound": "CC1CCCO1", "note": "(stereo not given)", "Potency": "inactive"},
      {"compound": "CC(=O)c1ccccc1[N+](=O)[O-]", "Potency": "inactive"},
      {"compound": "CC=O", "Potency": "inactive"},
      {"compound": "FC(F)(F)c1ccccc1Cl", "Potency": "inactive"},
      {"compound": "N#CC1(O)CCCCC1", "Potency": "inactive"},
      {"compound": "C/C=C1\\CC2C=CC1C2", "note": "(stereo not given)", "Potency": "inactive"},
      {"compound": "Cc1ccc2oc(=O)ccc2c1", "Potency": "inactive"}
    ]}
  ]
}
